We go through 54 compounds from article PMC4336329 (PLoS ONE, 2015).

About 14,000 (4.5%) of roughly 310,000 compounds showed an effect of 50% or more. The effect is printed as a negative number. The entries come from a sample that favours strong results as a whole.
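Further: peak tail current of the secondary pulse compared with the same well before compound.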

Sequence of human ether-à-go-go-related gene (hERG) potassium channel (Q12809 whole entry, looked up): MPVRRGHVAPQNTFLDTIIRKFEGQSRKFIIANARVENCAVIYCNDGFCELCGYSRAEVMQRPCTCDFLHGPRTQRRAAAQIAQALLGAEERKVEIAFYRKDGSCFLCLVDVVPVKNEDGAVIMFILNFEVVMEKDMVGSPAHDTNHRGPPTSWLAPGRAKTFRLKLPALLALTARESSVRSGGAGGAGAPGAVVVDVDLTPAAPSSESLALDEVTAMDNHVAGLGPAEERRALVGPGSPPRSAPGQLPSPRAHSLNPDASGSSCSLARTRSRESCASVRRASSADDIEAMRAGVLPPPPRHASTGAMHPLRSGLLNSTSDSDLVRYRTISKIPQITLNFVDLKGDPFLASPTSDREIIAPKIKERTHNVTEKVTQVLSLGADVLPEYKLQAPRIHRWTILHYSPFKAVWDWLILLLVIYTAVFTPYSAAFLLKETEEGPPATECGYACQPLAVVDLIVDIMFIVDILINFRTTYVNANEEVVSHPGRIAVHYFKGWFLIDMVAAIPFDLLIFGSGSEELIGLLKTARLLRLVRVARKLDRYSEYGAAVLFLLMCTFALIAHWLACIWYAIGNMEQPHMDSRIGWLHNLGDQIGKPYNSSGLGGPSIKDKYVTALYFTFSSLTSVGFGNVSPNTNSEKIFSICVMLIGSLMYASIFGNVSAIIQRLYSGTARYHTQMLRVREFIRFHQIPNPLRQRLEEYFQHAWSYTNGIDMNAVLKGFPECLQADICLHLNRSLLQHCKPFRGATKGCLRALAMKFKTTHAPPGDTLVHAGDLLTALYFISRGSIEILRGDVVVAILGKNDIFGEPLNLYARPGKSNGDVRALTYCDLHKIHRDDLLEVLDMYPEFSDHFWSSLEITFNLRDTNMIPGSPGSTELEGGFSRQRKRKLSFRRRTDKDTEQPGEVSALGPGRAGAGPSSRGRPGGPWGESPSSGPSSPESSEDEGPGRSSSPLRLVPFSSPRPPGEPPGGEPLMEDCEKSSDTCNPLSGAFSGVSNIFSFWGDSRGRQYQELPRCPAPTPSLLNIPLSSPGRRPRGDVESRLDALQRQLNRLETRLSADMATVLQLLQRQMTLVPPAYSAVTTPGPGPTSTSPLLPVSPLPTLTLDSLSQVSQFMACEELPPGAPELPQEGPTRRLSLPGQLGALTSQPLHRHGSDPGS

The test concerns the target human ether-à-go-go-related gene (hERG) potassium channel (human, UniProt Q12809). As to the kind of experiment: primary screen, population patch clamp on CHO cells stably expressing hERG; higher = less effect of the substance.
Regarding `O=C(NCCC(=O)N1CCN(c2ncccn2)CC1)c1ccccc1`, the “hERG current change (%, negative = inhibition) at 10uM” value came out at 11.6%.
Consider `Cc1oncc1-c1cn2ccccc2n1`, for which the “hERG current change (%, negative = inhibition) at 10uM” value is on record as 6.61%.
With `Cc1cc2cc(CN(CCN(C)C)C(=S)NCc3ccco3)c(=O)[nH]c2cc1C`, the “hERG current change (%, negative = inhibition) at 10uM” value came out at -43.8%.
Take `O=C1C2(c3ccccc3)CN(CCCO)CC1(c1ccccc1)CN(CCCO)C2`: the “hERG current change (%, negative = inhibition) at 10uM” value is given as -50.4%.
Turning to `COCC(=O)N=Nc1c(O)[nH]c2ccccc12`, the “hERG current change (%, negative = inhibition) at 10uM” value is on record as -5.52%.
Consider `O=C(NCCCN=C1NS(=O)(=O)c2ccccc21)c1ccco1`, for which the “hERG current change (%, negative = inhibition) at 10uM” value is on record as -10%.
Consider `O=C(NCC1CCCN(Cc2ccc3c(c2)OCCO3)C1)c1ccc2c(c1)OCO2` (stereo not drawn), for which the “hERG current change (%, negative = inhibition) at 10uM” value is listed as -18.8%.
For `CC(NC(=O)/C=C/c1ccco1)c1nc2ccccc2n1Cc1cccc(Cl)c1` (stereo not drawn), the “hERG current change (%, negative = inhibition) at 10uM” value is recorded as -67.2%.
Under `COc1cccc(CN2CCCC(CNC(=O)c3ccc(F)cc3)C2)c1OC` (stereo not drawn) stands -49.1%; under `Cc1cc(=O)oc2cc(Oc3ccc([N+](=O)[O-])cc3[N+](=O)[O-])ccc12`, -64.4%.
In the case of `O=Cc1cccc(Oc2ccc([N+](=O)[O-])cc2[N+](=O)[O-])c1`, the “hERG current change (%, negative = inhibition) at 10uM” value is recorded as -55%.
With `Cc1c(NC(=O)C(C)n2cc([N+](=O)[O-])cn2)c(=O)n(-c2ccccc2)n1C` (stereo not drawn), the “hERG current change (%, negative = inhibition) at 10uM” value is given as 19.4%.
In the case of `O=C(O)c1ccc(/C=N/N2CCN(C3c4ccccc4-c4ccccc43)CC2)cc1` it was 12.1%.
In the case of `Cc1c(CNCCC2=CCCCC2)c(C(=O)O)c(C)n1Cc1ccccc1` it was -13.3%; in that of `CC(=O)N1CCC(C(=O)NC2CCCc3c2cnn3-c2cc(F)cc(F)c2)CC1` (stereo not drawn), -4.52%.
In the case of `Cc1ccc(Cl)cc1NC(=O)CN1CCN(C(=O)C2CCCO2)CC1` (stereo not drawn), the “hERG current change (%, negative = inhibition) at 10uM” value was -29.8%.
On to `COc1ccc(NC(=O)C2CCCN2S(=O)(=O)c2ccc3c(c2)CCC(=O)N3)cc1Cl` (stereo not drawn), for which the “hERG current change (%, negative = inhibition) at 10uM” value is -27.8%.
With `CCCCNC(=O)N1CCN(c2ccccc2OCC)CC1`, the “hERG current change (%, negative = inhibition) at 10uM” value is given as -0.115%.
In the case of `Cc1cc(C)c(OCC(=O)Nc2cccc(NC(=O)c3ccco3)c2)c(Br)c1`, the “hERG current change (%, negative = inhibition) at 10uM” value is 1.79%.
Regarding `O=c1c2ccccc2nc2c3ccccc3c(NCc3cccnc3)nn12`, the “hERG current change (%, negative = inhibition) at 10uM” value is listed as -25.5%.
In the case of `CCc1ccc(NC(=O)C2CCCN2S(=O)(=O)c2ccc3c(c2)C(C)(C)C(=O)N3C)cc1` (stereo not drawn), the “hERG current change (%, negative = inhibition) at 10uM” value was -51%.
On to `Cc1ccc(S(=O)(=O)NCc2cccnc2)cc1C(=O)N1CCCC1`, for which the “hERG current change (%, negative = inhibition) at 10uM” value was 20.3%.
As to `COc1ccc(-c2ncc3ccccn23)cc1`, the “hERG current change (%, negative = inhibition) at 10uM” value was -5.24%.
For `CC(C)=CCCC(C)CN1CCC(n2nccc2NC(=O)C2CCCC2)CC1` (stereo not drawn), the “hERG current change (%, negative = inhibition) at 10uM” value is given as -70.8%.
With `Cc1ccc(C(=O)N/C(=C\c2ccco2)C(=O)NCCN2CCOCC2)cc1`, the “hERG current change (%, negative = inhibition) at 10uM” value is -23.2%.
As for `CC(=O)N1CCc2c(sc(NC(=O)C3CCN(S(=O)(=O)c4cccs4)CC3)c2C(N)=O)C1`, the “hERG current change (%, negative = inhibition) at 10uM” value is given as -29.4%.
Turning to `CN1CCN(S(=O)(=O)c2cccc(C(=O)N3CCN(c4ccccc4F)CC3)c2)CC1`, the “hERG current change (%, negative = inhibition) at 10uM” value is listed as -0.195%.
In the case of `CCCNC(=O)C(Cc1cccc(C#N)c1)NC(=O)c1ccc(C#N)cc1` (stereo not drawn), the “hERG current change (%, negative = inhibition) at 10uM” value was -55.9%.
Under `COc1cccc(CN(C)C(=O)c2cc(COc3ccc4ncccc4c3)on2)c1` stands -14.8%; under `NC(=O)c1ccsc1NC(=O)C1CCN(S(=O)(=O)c2cccs2)CC1`, -52.4%; under `CCOC(=O)c1nn(-c2ccc(C)cc2)cc1C(=O)c1ccccc1`, -9.04%.
As for `CCCCCC(=O)N1CCN(S(=O)(=O)c2ccc3c(c2)OCCCO3)CC1`, the “hERG current change (%, negative = inhibition) at 10uM” value is -18.7%.
Turning to `CC1(C)CC(=O)C(C=NCCN2CCN(C(=S)Nc3ccccc3)CC2)=C(O)C1`, the “hERG current change (%, negative = inhibition) at 10uM” value is recorded as -11.3%.
Under `NC(=O)C[n+]1cccc(C(N)=O)c1.[Cl-]` stands 12.8%; under `O=C(NC1CCCc2c1cnn2-c1ccc(F)cc1F)c1ccccn1` (stereo not drawn), 1.82%.
In the case of `CC(C)N1CCN(Cc2cccn2-c2ccccn2)CC1CCO` (stereo not drawn) it was -31.2%; in that of `CCOC(=O)C1(CCOC)CCN(Cc2cc3ccccc3s2)CC1`, -22.5%; in that of `O=C(NC1CCCCC1)C(c1ccc(F)cc1)N(C(=O)c1csnn1)C1CC1` (stereo not drawn), 13.2%.
Under `O=C1OC(CC(=O)N(Cc2nnc(-c3ccc(Cl)cc3)o2)C2CC2)c2ccccc21` (stereo not drawn) stands -67.8%; under `CCOc1ccc(OCCOCCN2CCCC2)cc1.O=C(O)C(=O)O`, 0.376%.
On to `COc1ccc(Cl)cc1NC(=S)NCc1cccnc1`, for which the “hERG current change (%, negative = inhibition) at 10uM” value stood at -15.3%.
Regarding `COc1ccccc1NC(=S)NNC(=O)c1ccccc1`, the “hERG current change (%, negative = inhibition) at 10uM” value is given as -1.04%.
Under `O=C(Nc1ccc(Cl)cc1)N1CCCN(c2ccc(C(F)(F)F)cc2[N+](=O)[O-])CC1` stands 4.29%.
Regarding `Cc1ccc(OCC(=O)Nc2ccc(S(=O)(=O)N3CCCC3)cc2)cc1`, the “hERG current change (%, negative = inhibition) at 10uM” value was 15.5%.
Under `Cc1ccc(C(=O)C[n+]2cccc3ccccc32)cc1.[Br-]` stands -9.35%; under `Cc1nnc(SCC(=O)Nc2ccc(-c3nc4ccccc4s3)cc2)s1`, 23.4%.
Consider `OC(COc1cccc2ccccc12)CN1CCN(c2ccc(Cl)cc2)CC1` (stereo not drawn), for which the “hERG current change (%, negative = inhibition) at 10uM” value turned out to be -3.42%.
In the case of `O=C(O)c1cccc(N2C(=O)c3cccc4cccc(c34)C2=O)c1` it was 12.7%; in that of `COc1cccc(/C=C/c2ccc3cccc(O)c3n2)c1`, 14.8%.
Consider `Cc1cccc(NC(=O)c2ccc(S(=O)(=O)N3CCCCC3)cc2)n1`, for which the “hERG current change (%, negative = inhibition) at 10uM” value is recorded as -6.69%.
Consider `O=C1C2C(C(=O)N1c1nccs1)C1C=CC2C12CC2` (stereo not drawn), for which the “hERG current change (%, negative = inhibition) at 10uM” value was -8.95%.
Take `COc1ccc(/C=C2\N=C(c3ccccc3)N(c3ccc(C(=O)O)cc3)C2=O)cc1OC`: the “hERG current change (%, negative = inhibition) at 10uM” value is listed as 6.76%.
Turning to `CN(C)CCSCc1nnc2n1-c1ccc(Cl)cc1C(c1ccccc1Cl)=NC2.c1ccccc1`, the “hERG current change (%, negative = inhibition) at 10uM” value is given as -73.7%.
Turning to `COc1ccccc1CNC(=O)C1CCCN(S(C)(=O)=O)C1` (stereo not drawn), the “hERG current change (%, negative = inhibition) at 10uM” value is listed as 9.4%.
